Results: ChEMBL document CHEMBL1201862, “PubChem BioAssay data set” (2004)
In all, about 54,000 sequences went through this assay and about 4,600 (8.5%) were called active. No stated cut-off is given here; in the data, active = GI50 up to about 1.1 µM and inactive = higher. Only a selection was taken, and actives are over-represented in it overall. Potency and affinity values are given separately.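 Growth conditions: 96-well plates. Treatment: test compound, 48 hours, 5 concentrations. Analysis: linear interpolation between bracketing concentrations; unreached endpoints set to highest concentration. GI50 marks 50% less growth.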

What follows are substances tested on LOX IMVI (assay: NCI tumour cell line growth inhibition, 48 h).

Substance | GI50
CISPLATIN, CHEMBL11359 | 1.41 µM
[Bis(aminomethyl)dimethylsilane]tetrachloroplatinum(IV), CHEMBL2146190 | 7.48 µM
cis-Bis[[(trimethylsilyl)methyl]amino]tetrachloroplatinum(IV), CHEMBL2146191 | 5.48 µM
[Bis(aminomethyl)ethylmethylsilane]tetrachloroplatinum(IV), CHEMBL2146192 | 7.41 µM
[Bis(aminomethyl)tetramethylenesilane]tetrachloropaltinum(IV), CHEMBL2146189 | 3.26 µM
[Bis(aminomethyl)dimethylsilane]dichloroplatinum (II), CHEMBL2146201 | 38.6 µM
[Bis(aminomethyl)pentamethylenesilane]tetrachloropaltinum(IV), CHEMBL2146204 | 0.74 µM
[Bis(aminomethyl)pentamethylenesilane]dichloropaltinum(II), CHEMBL2146202 | 0.889 µM
[Bis(aminomethyl)tetramethylenesilane]dichloropaltinum(II), CHEMBL2146205 | 22.3 µM
mu-(1,7-nanodiamine-N,N')bis-(cis-aminedichloroplatimum (II)), CHEMBL2146215 | 12.6 µM
